Screening results deposited in PubChem by National Center for Advancing Translational Sciences (NCATS).
D3 ag – agonists of human D3 dopamine receptor; D3R DiscoveRx beta-arrestin cells, luminescence, 90 min; max activation, %; 0.58% of 410,000 active; in the data active = max activation above about 30%
Target sequence (P35462 whole entry, looked up): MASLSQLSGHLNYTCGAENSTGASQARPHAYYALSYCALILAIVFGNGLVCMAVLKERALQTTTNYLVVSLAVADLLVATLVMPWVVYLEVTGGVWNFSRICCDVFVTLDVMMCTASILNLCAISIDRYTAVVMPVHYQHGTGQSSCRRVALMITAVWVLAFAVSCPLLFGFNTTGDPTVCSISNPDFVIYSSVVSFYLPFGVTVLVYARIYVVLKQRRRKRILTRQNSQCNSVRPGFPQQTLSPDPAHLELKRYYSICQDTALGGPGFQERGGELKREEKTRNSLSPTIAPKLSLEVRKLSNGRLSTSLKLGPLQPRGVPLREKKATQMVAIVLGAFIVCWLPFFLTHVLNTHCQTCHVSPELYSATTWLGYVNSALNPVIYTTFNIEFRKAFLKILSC
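Agonist mode: compounds and dopamine controls were applied to plated cells for 90 min at 37 degrees C after an overnight attachment at 1500 cells/well. Luminescent read-out followed 30 - 60 minutes at room temperature with DiscoveRx detection reagent.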
DT40 TDP1 CPT – DT40-hTDP1 cell growth loss with CPT. Potency, µM (series often up to 46.2 µM), most hits filed as inhibitors. 12% of 420,000 active. chicken DT40 Tdp1-/-;hTDP1 cells + 20 nM CPT, ATP luminescence, 48 h; also: nearly all actives have a fitted effect of over 55% in size
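Chicken DT40 Tdp1-/- cells complemented with human TDP1, 400 cells/well, exposed to compounds plus 20 nM camptothecin for at least 48 h at 37 C; viability read as ATP content by CellTiter-Glo luminescence.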
IL-1B inflam inh – inflammasome signaling inhibition, IL-1 beta readout. THP-1 LPS/ATP IL-1B secretion, AlphaLISA, 16 h; active compounds read low. activity change, % at 57.5 µM. 4.7% of 360,000 active. AID 743279; in the data active = activity change below about -50%; inconclusive = mostly about -30% to -49%
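THP-1 cells pretreated 1 hr with compounds (up to 57.5 uM final), then stimulated with LPS (250 ng/mL final) plus ATP (1.25 mM final); secreted IL-1B measured by AlphaLISA after 16 hr, decreased signal indicating inhibition.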
DRD3 antagonist – blocks the human D3 dopamine receptor. max response, negative = inhibition, %. P35462. 2.5% of 360,000 active. D3R cells, DiscoveRx beta-arrestin luminescence, antagonist mode; active compounds read low. AID 652054; in the data active = max response below about -50%; inconclusive = no clear call, values can overlap the other calls
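Cells expressing the human receptor were seeded at 1500 cells/well, incubated overnight at 37 degrees C in 5% CO2, then exposed to library compounds with dopamine controls for 90 minutes at 37 degrees C before luminescent detection.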
ClpP mod – qHTS Assay for Activators of ClpP; purified B. subtilis ClpP, FRET peptide cleavage, 20 min; ATP-dependent Clp protease proteolytic subunit (Bacillus subtilis (strain 168)), P80244; Potency, µM (series often up to 57.5 µM); 1.9% of 340,000 active; active = well fitted falling curve with a large enough effect; inconclusive = small, poorly fitted or top-dose-only effect; inactive = no such curve, though single readings can be large or run the other way; also: the source files actives as falling curves though it sought activators and does not explain the sign; nearly all actives have a fitted effect of over 65% in size
Target sequence (P80244 whole entry, looked up): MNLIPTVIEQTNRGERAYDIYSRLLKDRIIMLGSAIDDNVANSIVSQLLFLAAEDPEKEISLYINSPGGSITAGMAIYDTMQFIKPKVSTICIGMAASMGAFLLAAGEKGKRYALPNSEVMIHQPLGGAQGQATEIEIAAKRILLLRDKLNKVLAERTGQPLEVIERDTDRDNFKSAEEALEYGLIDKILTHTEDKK
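Buffer: 100 mM Tris/HCl pH8, 100 mM KCl, 0.05% low protease BSA, 2.5% glycerol, 0.01% Tween-20. ClpP 10 microg/mL final; 20 min RT; delta FRET normalized to ADEP and DMSO controls.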
DT40 TDP1 no CPT – qHTS for Inhibitors of human tyrosyl-DNA phosphodiesterase 1 (TDP1): qHTS in cells in absence of CPT; DT40 Tdp1-/- hTDP1 cells, no CPT, ATP luminescence, 48 h; Potency, µM (titrated, usually from 46.2 µM), actives largely listed as inhibitors; 15% of 420,000 active; AID 686978, 2013; also: nearly all actives have a fitted effect of over 55% in size
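DT40 Tdp1-/-;hTDP1 cells, no CPT (DMSO vehicle only), 400 cells/well; compounds pin-transferred; ≥48 hr, 37 °C; CellTiter-Glo 30 min RT dark, luminescence read.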
Hits are given with their value; i = inactive; ? = inconclusive; nt = no result shown; + = active, no number; [ ] = another dose, or the depositor's remark. Shown are actives, neighbours in structure and some others; about 21% of the full set was active somewhere. Unless noted, calls follow the shape of the dose curve; as a rule, active = well fitted inhibition curve with a large enough effect; inconclusive = small, poorly fitted or top-dose-only effect; inactive = flat fitted curve, though single readings scatter.

SMILES	D3 ag	DT40 TDP1 CPT	IL-1B inflam inh	DRD3 antagonist	ClpP mod	DT40 TDP1 no CPT
CCN(CC)CCCC(C)NC(=O)c1cccc(S(=O)(=O)N2CCc3ccccc32)c1 (stereo not drawn)	i	i	?	i	i	i
CC1CCc2sc(C(=O)NNC(=S)NC3CC3)cc2C1 (stereo not drawn)	i	i	i	i	i	i
CC(C)N(Cc1ccccc1)C(=O)C1CCN(c2ncnc3c2nc2n3CCCCC2)CC1	i	?	i	i	i	18µM
CCSc1nnc(-c2sc3nnc(-c4ccccc4)c(-c4ccccc4)c3c2N)o1	i	13µM	?	i	i	23µM
COc1cc(NC(=O)c2cc(-c3cccs3)on2)c(OC)cc1Cl	i	?	nt	nt	?	i
c1ccc(CN2CCC(N3CCN(Cc4ccc5c(c4)OCO5)CC3)CC2)cc1	i	?	i	i	nt	18µM
CC1=C(C(=O)N2CCCCCC2)CC(CC(=O)NCCCCc2ccccc2)C(=O)N1CCC1=CCCCC1 (stereo not drawn)	i	23µM	-67	i	i	18µM
Cn1c(=O)c2cc(NC(=O)Cc3ccccc3F)ccc2n1C/C=C/c1ccccc1	i	?	i	i	i	?
CC(=O)Nc1ccc(NC(=O)CSc2nccn2Cc2ccc3c(c2)OCO3)cc1	i	?	nt	nt	i	?
Cc1ccc(NC(=O)C2CC(Cl)=CCC2C(=O)O)c([N+](=O)[O-])c1 (stereo not drawn)	i	i	i	i	i	?
COc1ccccc1N1CCN(c2nnc(-c3ccc(F)cc3)c3ccccc23)CC1	i	?	i	i	i	21µM
O=c1c2ccccc2nc2c3ccccc3cnn12	i	?	i	i	?	?
CC(OC(=O)c1cc(=O)[nH]c2ccccc12)C(=O)NC1CCCC1 (stereo not drawn)	i	i	i	i	i	i
C/C(=N/Nc1ccc([N+](=O)[O-])cc1)c1ccc(C)cc1C	i	i	-81	?	i	i
Cc1cccc(NC(=O)C(=O)NCC(c2cccnc2)N2CCc3ccccc3C2)c1C (stereo not drawn)	i	16µM	nt	nt	i	16µM
O=c1c(CCc2ccccc2)nc2cnc(N3CCOCC3)nc2n1CCc1ccccc1	nt	i	nt	nt	nt	i
COc1ccc(NC(=O)c2nnn(Cc3ccccc3C)c2N)c(OC)c1	i	i	nt	nt	i	6.5µM
CCN1CCN(Cc2ccc(NC(=O)c3ccc(C)c(NC(=O)c4nccn4C)c3)cc2C(F)(F)F)CC1	i	i	-58	i	i	i
CCOCCn1c(=O)c2c(nc3n2CC(C)CN3CCc2ccccc2)n(C)c1=O (stereo not drawn)	i	26µM	i	i	i	?
COc1cc2c(cc1OC)CN(C(=O)C(C)(C)C)CC2	i	i	i	i	i	i
Cc1ccccc1OCC(=O)NCCCNC(=O)c1ccncc1	i	i	i	i	nt	i
COc1ccc(NS(=O)(=O)c2ccc3nc(COc4cccc5ccccc45)[nH]c3c2)cc1	i	16µM	i	i	i	21µM
C/C(=C\c1ccccc1)CN1CCN(Cc2ccc(C)o2)C(CCO)C1 (stereo not drawn)	i	i	i	-80	i	i
CC1(C(=O)NS(=O)(=O)C2CC2)CCN(C(=O)c2cccc(OC(F)(F)F)c2)C1 (stereo not drawn)	i	?	i	i	i	?
Cc1ccccc1-c1nc(S(=O)(=O)c2ccc(Br)cc2)c(NCc2cccnc2)o1	i	i	?	i	i	i
SMILES	D3 ag	DT40 TDP1 CPT	IL-1B inflam inh	DRD3 antagonist	ClpP mod	DT40 TDP1 no CPT
Cc1cc(SCC(=O)OCC(=O)N(C)c2ccccc2)nc2ccccc12	i	i	i	i	nt	i
CCC(CC)C(=O)N(C)c1c(C)nc2c(OCc3ccc(C(F)(F)F)cc3)cccn12	i	23µM	?	i	i	18µM
O=C(Nc1c(Cl)cc(Cl)cc1C(=O)NCc1cccnc1)c1ccc(Cl)cc1Cl	i	i	i	i	i	?
Cc1nc(S(=O)(=O)N(C)c2ccccc2)c(C#N)c(C)c1Cl	i	23µM	?	i	i	23µM
Cc1cccc(Cn2nc(-n3cccc3)c3c(C)cc(C)nc32)c1	i	?	i	i	i	?
FC(F)(F)c1cccc(CNC2c3ccccc3-c3ccccc32)c1	i	i	i	i	i	i
COc1ccc(C2C3=C(COC3=O)Oc3cc4c(cc32)OCO4)cc1OC (stereo not drawn)	i	1.8µM	i	i	i	1.5µM
C[C@@H]1CCCCO[C@H](CN(C)S(=O)(=O)c2cccs2)[C@@H](C)CN([C@H](C)CO)C(=O)c2cc(NC(=O)C3CCCCC3)ccc2O1	i	18µM	i	?	i	26µM
Cc1cccc(S(=O)(=O)NC(=O)C2(C)CCN2C(=O)c2ccccc2CCc2ccccc2)c1 (stereo not drawn)	i	?	i	i	i	+
Cc1nonc1NC(=O)CSc1nc(C2CCCCC2)nc2ccccc12	i	29.1µM	-73.6	i	i	23.1µM
CC(NC(=O)CCl)c1ccc(Cl)c(Cl)c1 (stereo not drawn)	i	16µM	-103	?	i	18µM
Cc1ccc(NC(=O)N2CCc3ccccc3C2)cc1	i	i	i	i	i	i
N#Cc1nc(COc2cccc(Cl)c2)oc1N1CCN(c2ccccc2)CC1	i	?	i	i	i	?
CCN(CCNC(=O)C1CCN(S(=O)(=O)c2c(C)noc2C)CC1)c1ccccc1	i	?	i	i	nt	23µM
Cc1cc2ncc(-c3cccs3)nc2cc1C	i	i	i	i	i	?
CCOCCOc1nc2c(c(=O)n(C)c(=O)n2C)n1CCc1ccccc1	i	18µM	i	i	i	21µM
CCc1ccc(OCC(=O)NC(NC(=S)Nc2ccc(Cl)cc2)C(Cl)(Cl)Cl)cc1 (stereo not drawn)	i	15µM	i	i	i	13µM
CN1C(=O)c2ccc(NC(=O)c3ccc(N4CCCCC4)c([N+](=O)[O-])c3)cc2C1=O	i	23.1µM	i	i	i	?
CCN(CC)CCC(c1ccc(N(C)C)cc1)c1c(OC)cc(OC)c2ccc(=O)oc12 (stereo not drawn)	i	10µM	i	i	i	13µM
O=C(Nc1cccc(Cl)c1)Nc1nnc(CSCCOc2ccc(Cl)cc2)s1	i	3.3µM	i	i	?	3.3µM
CN(C)CCNC(=O)c1cccc2nc3c(ccc4ccccc43)nc12	i	5.8µM	-101	i	i	4.6µM
COc1ccc(C(=O)N/N=C/c2ccccn2)cc1	i	?	i	i	i	?
O=C(c1ccc(N2CCCC2=O)cc1)N1CCN(c2cccc(C(F)(F)F)c2)CC1	i	16µM	?	i	i	23µM
O=C1C(Cl)=C(N2CCCCC2)C(=O)C(Cl)=C1c1cnc(N2CCCCC2)s1	i	0.92µM	-71	i	i	0.92µM
CCOc1ccc(CCNC(=O)Cn2nnc(-c3ccccc3Cl)n2)cc1OCC	i	i	nt	nt	i	i
